Bioassay records: PubChem, National Center for Advancing Translational Sciences (NCATS)
Only a selection was taken, and hits are over-represented in it overall.
Pf Dd2 inh – blocks in vitro growth of P. falciparum Dd2 | P. falciparum Dd2 growth, SYBR Green, 72 h | Potency, µM (series often up to 28.9 µM), most hits filed as inhibitors | 120,000 tested, 4.3% active; active = well fitted inhibition curve with a large enough effect; also: nearly all actives have a fitted effect of over 65% in size
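Readout: SYBR Green fluorescence, 485 nm excitation, 535 nm emission, after ~16 h lysis at 37C. Before that, Dd2-infected red cells (2.5% hematocrit) grew 72 h with compound, 29 uM top final concentration.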
Each line names hits and unclear results; the compound was inactive in the other large screens.

CCc1nccn1CC(=O)N1CCC2(CC1)[C@H](O)C[C@@H]2O	none
O=C1CCN(Cc2ccncc2)CCCC(c2nc(-c3cccnc3)no2)CCN1 (configuration not stated)	none
O=c1n(-c2ccncc2)nc2n1CCN(Cc1ccc(C(F)(F)F)cc1)C2	Pf Dd2 inh 7.9µM
COc1ccc(CN2CCN(Cc3cc4ccccc4[nH]3)CC2CCO)c(C)c1C (configuration not stated)	Pf Dd2 inh 8.9µM
O=C(NCC(c1cccnc1)N1CCN(Cc2ccccc2)CC1)C(=O)Nc1ccc(Cl)cc1 (configuration not stated)	Pf Dd2 inh 14.1µM
Cc1cc(F)ccc1OC1CN(C(=O)c2ccccn2)C1	none
O=C(Cn1c(=O)oc2cc(S(=O)(=O)NCc3ccccc3)ccc21)NCc1ccc(Cl)cc1	none
CC(=O)N1CCC(C(=O)NCCc2ncc(C)n2C2CCC2)CC1	none
COc1ccc(CCNC(=O)Cn2cc(C(=O)c3ccc(F)cc3)c(=O)c3ccc(C)nc32)cc1OC	none
COc1ccc(CN2CCNc3cc(-c4ccnc(C)c4)ncc3C2)cc1O	none
COc1cccc(CN2C(=O)C3(SCC(=O)N3c3ccc(F)cc3)c3ccccc32)c1 (configuration not stated)	none
CCOc1ccc(-c2cn3c(n2)sc2cc(C(=O)NCCc4ccc(OC)cc4OC)ccc23)cc1	Pf Dd2 inh 5.62µM
COc1cccc(CNC(=O)c2ccc3c(c2)c(C)c(C)n3Cc2ccccc2)c1	none
O=C(N1CCC(Cc2nc(C3CCOCC3)no2)CC1)C1(c2ccccc2)CC1	none
NCc1cccc(-c2ccc3c(c2)C(=O)N2CC[C@H](NC(=O)c4cccc(F)c4)[C@H]2C(=O)N3)c1	none
O=C(NCc1cccnc1)[C@H]1C[C@@H](O)[C@H](O)[C@@H]2N=C(Nc3ccc(Cl)cc3)S[C@@H]21	none
Cc1nn2c(-c3ccco3)ccnc2c1-c1ccc(Br)cc1	none
Cc1ccc(C(=O)OCc2cc(=O)n3nc(-c4cccs4)sc3n2)cc1	none
Cn1c(CNC(=O)CC2CCOC3(CCN(S(C)(=O)=O)CC3)C2)nc2ccccc21 (configuration not stated)	none
CNC(=O)c1cccc(-c2cnc(Nc3cccc(C(F)(F)F)c3)c3c2CCO3)c1	none
O=c1c2sc3ccccc3c2n(Cc2cccc(Cl)c2)c(=O)n1Cc1ccc(F)cc1	none
COC(=O)CNC(=O)N1CCC(Oc2ncccc2C(=O)N2CCOCC2)C1 (configuration not stated)	none
COc1ccc(C(=O)NC2CCN(c3cc(-c4cccs4)[nH]n3)CC2)cc1F	none
Cc1nn(-c2ccc(C(C)(C)C)cc2)c(C)c1[C@@H]1C=C[C@@H](NC(=O)CCCC(=O)O)C1	none
COc1ccc(C2=CC(c3ccccc3Cl)n3nc(-c4ccc(C)cc4)nc3N2)cc1 (configuration not stated)	Pf Dd2 inh 11µM
O=C(Nc1cccc(Cl)c1)N1CC(n2cc(COc3ccccc3)nn2)C1	Pf Dd2 inh 7.9µM
CC(=O)N1CCCC(Cc2ncc(C)n2C(C)C)C1 (configuration not stated)	none
COc1cccc(C(=O)N2CCC(n3cc(-c4nc(C)no4)nn3)CC2)c1	none
CCOCCN1C(=O)COC[C@@H]1[C@H](O)c1ccc(NC(=O)COc2ccccc2)cc1	none
COCCN1Cc2ccc(Nc3cccnc3)nc2C(C)(C(=O)Nc2cccc(F)c2)C1 (configuration not stated)	Pf Dd2 inh 8.9µM
COc1ccc(-c2cc(C(F)(F)F)nc(SCCC(=O)Nc3ccccc3F)n2)cc1	none
O=C1[C@@H]2C[C@@H](O)CN2C2(CN(Cc3ccc(OC(F)(F)F)cc3)C2)C(=O)N1Cc1ccccc1	none
Cc1ccc(C2C=C(c3ccc(Cl)cc3)Nc3nc(NC(=O)c4ccco4)nn32)cc1 (configuration not stated)	Pf Dd2 inh 3.5µM
O=C(O)c1ccc2c(c1)N(Cc1ccc(F)cc1Cl)C(=O)c1ccccc1S2	none
COc1ccc(C(=O)N2CCC3(CC2)NC(=O)N(Cc2ccc(F)cc2)C3=O)cc1F	none
O=C(NCCN1CCOCC1)C1CN(S(=O)(=O)c2ccccc2)CC12CCCCC2 (configuration not stated)	Pf Dd2 inh 4µM
CC(CNC(=O)c1cc(CN2CCOCC2)on1)c1ccccc1 (configuration not stated)	none
COc1ccc(NC(=O)N2CC(N(C3CCOCC3)S(C)(=O)=O)C2)cc1OC	none
CCOC(=O)c1ccc(N2CC3=C(C2=O)C(c2ccc(OC)cc2)NC(=O)N3C)cc1 (configuration not stated)	none
Cc1ccc(Cn2ccnc2SCC(=O)NCc2ccccc2)cc1	none
COCCn1cncc1CNc1nc(C)nc2ncccc12	none
COc1ccc(C2Cn3nnc(C(=O)Nc4cc(C)ccc4F)c3CO2)cc1 (configuration not stated)	Pf Dd2 inh 11µM
FC(F)(F)CN1C2CCC1CN(c1nnc(Cl)c3ccccc13)C2	Pf Dd2 inh 0.71µM
CCOc1ccccc1NC(=O)CSc1nc2cc(OC)c(OC)cc2c2nc(-c3ccccc3)nn12	none
CN(Cc1ccccc1)Cc1c(O)ccc2c(=O)c(-c3ccccc3)c(C(F)(F)F)oc12	Pf Dd2 inh 4µM
O=[N+]([O-])c1cccc(-c2noc([C@@H]3Cc4nc[nH]c4CN3CC3CCCCC3)n2)c1	Pf Dd2 inh 14µM
CCc1c(C)nc(N)nc1NCc1noc(COC)n1	none
COc1ccc(C2c3[nH]c4ccccc4c3CCN2C(=O)CCC2CCCC2)cc1 (configuration not stated)	none
Cc1ccc(CN2C(=O)c3ccccc3Sc3ccc(C(=O)NC4CCCC4)cc32)cc1	none
CC1(C)CNC(=O)c2nc(-c3n[nH]c4c3CCCCC4)[nH]c2C1	none
Cc1cc(C(=O)N2CCC(O)(c3ccccc3)[C@H](N3CCCC3)C2)n[nH]1 (some centres not stated)	none
O=C(CC1=CCCCC1)N[C@@H]1CN(c2ncccn2)C[C@H]1CO	none
C#CCNC(=O)c1nc(-c2ccc(Cl)nc2)c2cnccn12	none
COc1cccc(-c2ccc(NC(=O)C3CCCN3C(=O)CNC(C)=O)cc2)c1 (configuration not stated)	none
Cc1ccc(OCC(=O)Nc2nonc2-c2ccc(Br)cc2)cc1C	none
Cn1cnc(S(=O)(=O)N2CCOc3ccc(CCC(=O)NCC4CC4)cc3C2)c1	none
CN(C)C(=O)C1CN(C(=O)NCc2ccccc2)CC12CCOCC2 (configuration not stated)	none
c1ccc(-n2cc(CN3CCC(Oc4ccncc4)CC3)nn2)cc1	none
O=C1CO[C@H]2CN(Cc3ccc4c(c3)OCO4)C[C@H]2N1Cc1ccccn1	none
CC(=O)N1CCc2c(sc3c2c(=O)n(-c2ccccc2)c(=O)n3CC(=O)Nc2cccc(C)c2)C1	none
CCCCOc1ccc(C(=O)NCCc2sc(-c3ccc(OC)c(OC)c3)nc2C)cc1	none
COc1cccc([S+](=O)([O-])N2CCCC3(CC(C)=NO3)C2)c1 (configuration not stated)	none
Cc1c(Cl)cccc1NC(=O)c1ncoc1-c1ccco1	none
